# ChEMBL document CHEMBL4513216, “Probing the Open Global Health Chemical Diversity Library for Multistage-Active Starting Points for Next-Generation Antimalarials” (ACS Infect Dis, 2020)
# Out of some 68,000 compounds screened, about 2,700 (4%) showed an effect of 50% or more. What follows is part of a selection rich in strong results, with near analogues and random picks from the rest.
# Tested on: Plasmodium berghei
# Experiment: Screen against P. berghei liver stage (PbLuc), transformed with Luciferase, at 2uM
# Type: functional, HepG2
# Settings: tested at 2 uM
row,SMILES,INHIBITION [%]
1,Cc1cnn(CC2CCCN2C(=O)c2ccc(-n3cccn3)nc2)c1 (stereo not drawn),-26.85
2,COc1cccc(-c2n[nH]cc2C(=O)NC(C)CC(=O)O)c1 (stereo not drawn),1.06
3,CC(=O)N[C@@H]1CN(C(=O)c2csc(C(C)C)n2)C[C@H]1C(C)C,3.62
4,CCN(CC)S(=O)(=O)CC(=O)N1CCc2ccc(C)cc21,-13.17
5,COc1ccccc1C(=O)NC(CC(=O)O)c1cccs1 (stereo not drawn),24.31
6,Cc1cnc(CN(C)CC2CCCN2c2cccnn2)cn1 (stereo not drawn),47.72
7,CCOCCN1CCN(CC(O)c2cc(Cl)ccc2Cl)CC1 (stereo not drawn),50.61
8,CC(C)CNC(=O)c1c(-n2cnnn2)sc2c1CCCC2,15.93
9,Cc1ccc(-c2noc(C3CCN3C(=O)c3cc[nH]n3)n2)s1 (stereo not drawn),-24.35
10,O=C(c1ccncc1)N1C[C@H]2CC[C@@H](C1)N(C(=O)C1CCCC1)C2,63.1
11,Cc1cc(C(C)NC(=O)c2ccc(O)nc2)c(C)o1 (stereo not drawn),56.96
12,O=C(NCC(F)(F)F)c1ccc(-c2ccco2)[nH]c1=O,-5.09
13,Cc1c(C(C)NCC2CCCC2)cnn1-c1ccc(F)cc1F (stereo not drawn),10.05
14,c1ccc(COc2ccccc2CNC2CCc3ncnn3C2)cc1 (stereo not drawn),11.95
15,c1ccc(Cn2ccnc2CNCC2CCCN2c2cccnn2)cc1 (stereo not drawn),11.2
16,COc1ccc(F)cc1C(=O)C1CCCN(Cc2cnc(C)s2)C1 (stereo not drawn),72.49
17,Cc1nc(C)n(C2CCCN(C(=O)c3ncoc3C(C)C)C2)n1 (stereo not drawn),-12.27
18,CN(C)C(=O)CN1C[C@H]2CC[C@@H](C1)N(Cc1c(F)cccc1Cl)C2,41.05
19,CCn1nc(C)cc1C(=O)N1C[C@@H]2C[C@@H](c3nnc(C)[nH]3)O[C@@H]2C1,24.23
20,COc1ccc(F)c(CN2CCCC(O)(CNCc3ccoc3)C2=O)c1 (stereo not drawn),-11.8
21,CCn1c(C)nnc1CN(C)C1CCN(Cc2nnc(C3CC3)o2)C1 (stereo not drawn),12.75
22,CCCC(=O)N1CCN(CCN(C)C)c2nc(C)ccc2C1,19.51
23,CCOc1cccc2c1OCC(C(=O)NS(=O)(=O)c1ccc(Br)s1)=C2,-20.93
24,CCN1CCN(S(=O)(=O)c2cc(C)c(Cl)cc2Cl)CC1,26.09
25,Cn1c(C(F)(F)F)nn(CCNC(=O)Nc2ccccc2Cl)c1=O,64.74
26,Cc1cnn(C2CCCN(C(=O)c3ccc(NC4CC4)nc3)C2)c1 (stereo not drawn),72.31

row,SMILES,INHIBITION [%]
1,COc1ccc(-n2nc(C3CC3)nc2CCn2cnnn2)cc1,-4.15
2,CCc1nnc(SC2CCCN(c3cnn(C)c3)C2=O)n1C (stereo not drawn),11.87
3,O=C(NCc1ccco1)C1CCCN1Cc1nc(-c2ccco2)no1 (stereo not drawn),-43.47
4,Cn1cnnc1C1CCCN(c2nc3ccccc3o2)C1 (stereo not drawn),44.25
5,Cc1nc(N[C@H]2COC[C@@H]2N2CCCCC2)c2c(C)nn(C)c2n1,-11.88
6,COc1cc(N2CCC3(CC2)CC(N2CCOCC2)C3)ncn1,52.36
7,Fc1ccc(N2CCCN(c3ccc(Cn4ccnc4)cn3)CC2)cc1,54.49
8,CNC(=O)C1CN(C(=O)Cc2ccc(OC)cc2)Cc2cn(C)nc21 (stereo not drawn),1.75
9,COCCNC(=O)C1(c2ccccc2C)CCOCC1,-88.54
10,COc1ccc(C(CC(=O)O)NC(=O)CCc2cccs2)cc1OC (stereo not drawn),36.38
11,Cc1ccccc1C(CC(=O)NCc1nnc(N)s1)c1ccccc1 (stereo not drawn),9.13
12,Cc1cnn(CCNCc2nc(-c3ccccc3Cl)no2)c1,73.05
13,O=C(Nc1cccnc1)c1nn(C2CCS(=O)(=O)C2)c2c1CCCC2 (stereo not drawn),-0.14
14,COc1ccc(OCCC(=O)N2CCCC2Cn2cccn2)cc1 (stereo not drawn),-28.79
15,CCN1CCN(C)C(=O)C12CCN(Cc1cccc(C)c1)CC2,60.6
16,CCc1nc(CN2CCCC(NCc3cnc(C)s3)C2)no1 (stereo not drawn),77.57
17,CCc1cc(C(=O)N[C@@H]2CC[C@@H](N3CCOCC3)[C@@H]2O)no1,-49.75
18,CCN1Cc2cc(F)ccc2N(C(C)=O)CCC1=O,-10.65
19,CC(Cn1cccn1)n1cnc2ccc(F)cc2c1=O (stereo not drawn),32.71
20,O=c1c2sccc2nc2n1CCN(Cc1ccccc1C(F)(F)F)CC2,26.56
21,O=C(CCc1cccc(Cl)c1)NS(=O)(=O)Cc1ccon1,41.05
22,Cc1oc(-c2ccco2)nc1CN1CCCC(Cn2cncn2)C1 (stereo not drawn),43.7
23,CN(C)C(=O)N1CCN(C(=O)CCc2ccccc2)[C@H]2CS(=O)(=O)C[C@H]21,-93.14
24,CC(=O)NCC(=O)N1Cc2cc(C#N)ccc2C1c1cnco1 (stereo not drawn),-9.91
25,CCCc1nc(C)cc(NCc2ccc(S(N)(=O)=O)cc2)n1,-16
26,CC(C)COC1CC2(CCN(C(=O)Cc3ccccn3)CC2)C1,-9.07

row,SMILES,INHIBITION [%]
1,CC(C)c1nc(CSc2nnc(-c3cccs3)n2CC(N)=O)no1,51.4
2,O=C(CC1Cn2ncnc2NC1=O)Nc1cccc(C(F)(F)F)c1 (stereo not drawn),0
3,Cc1ccc(C)c(NS(=O)(=O)c2cc3c(c(C(=O)O)c2)OCCO3)c1,-5.09
4,CC(NC(=O)NCCN1CCCC1)c1nncn1C (stereo not drawn),21.83
5,CCc1ccc(S(=O)(=O)N2Cc3c(CN(C)C)nn(C)c3C2)cc1,48.09
6,c1ccc(COC[C@]23COC[C@H]2CN(c2ncccn2)C3)nc1,-19.09
7,CCc1nnc(CNC(=O)CCC2CCCCN2C)s1 (stereo not drawn),-22.64
8,CC(=O)N1CCC2(CC1)CN(C(=O)c1cccc3[nH]ccc13)C2,57.92
9,Cc1nsc(NC2CCOC3(CCCC3)C2)n1 (stereo not drawn),62
10,O=C(NCCN1CCOCC1)c1ccc(-c2ccc(F)cc2)nc1O,58.75
11,CCN1CCCC1CN(Cc1ccoc1)CC1CCN(CCOC)CC1 (stereo not drawn),42.2
12,Cc1csc(N2CCN(C(=O)C(C)n3cncn3)CC2)n1 (stereo not drawn),4.18
13,c1ccc(C2CCCN2Cc2nc(-c3cnccn3)no2)nc1 (stereo not drawn),-5.19
14,CCN(Cc1ccc(C#N)cc1F)C(=O)C(C)(C)C,0.53
15,COc1nc2c(cc1C(=O)N1CC[C@H](CO)[C@@H](O)C1)CCC2,49.02
16,CCC(C)(C)NC(=O)CN1C=Nc2ccccc2S1(=O)=O,51.94
17,CC(C)n1ccnc1CN1CCOC(C)(C(=O)N2CCOCC2)C1 (stereo not drawn),13.58
18,Cn1ccnc1CN1CCC2(CC1)CC(N1CCCC1)c1ccccc12 (stereo not drawn),-11.26
19,Cc1cc(C(O)CCNC(=O)c2ccc(Cl)s2)c(C)o1 (stereo not drawn),-16.88
20,CC1CCCCN1C(=O)c1ccn(COc2ccc(F)cc2)n1 (stereo not drawn),-12.84
21,CCN(CC)Cc1cc(C(=O)N2CCC3(CCN(C)CC3)C2)c(C)o1,-14.17
22,COc1ccc(C(C)NCc2ccc(OC)c(OC)c2OC)cc1F (stereo not drawn),-6.67
23,COCCCN1CC2(CCN(Cc3ncc[nH]3)CC2)CC1=O,25.13
24,Cc1nc(C2CCCN(C(=O)c3c(C)nn4cccnc34)C2)no1 (stereo not drawn),-1.02
25,Cn1cc(C2CCCN2C(=O)CS(=O)(=O)C2CCCC2)cn1 (stereo not drawn),-0.06
26,COc1ccccc1CC(C)(C)C(=O)NCC(=O)Nc1cccnc1,-16.15

row,SMILES,INHIBITION [%]
1,COCCO[C@@H]1CCN(C(=O)c2ccc[nH]2)[C@H]1Cc1cnn(C)c1,66.69
2,Cc1noc(C)c1CN1CCc2ncnc(-c3ccc(F)cc3)c2CC1,49.45
3,O=C(Nc1ccccc1)N1CCN(Cc2noc(C3CC3)n2)CC1,31.7
4,CN1C(=O)C(C)(C)COc2cc(NS(=O)(=O)Cc3ccccc3)ccc21,-18.38
5,CCS(=O)(=O)N1CCc2nc(N3CCOCC3)nc(N(C)C)c2CC1,21.57
6,CCC(CO)NCc1ccc(-c2ccc(Cl)cc2)o1 (stereo not drawn),2.25
7,Cc1csc(C(=O)N2CC(S(=O)(=O)C3CCCCC3)C2)c1,-15.37
8,CCCn1c(O)nnc1SCC1OCCc2ccccc21 (stereo not drawn),-10.86
9,O=C(N[C@]12CC1CN(C(=O)c1ccco1)C2)c1cccc(F)c1 (stereo partly drawn),52.36
10,COC(=O)c1sc(C(NC(=O)c2ccccc2)C2CC2)nc1C (stereo not drawn),-13.12
11,CC(CS(C)(=O)=O)N(C(=O)Nc1ccc(F)cc1F)C1CC1 (stereo not drawn),-3.43
12,COCCC(=O)N1CCC2(COCc3cnc(-c4ccccc4)nc32)C1 (stereo not drawn),50.32
13,Cc1nn(C2CCCCC2)c2nc(C(C)(C)CN3CCOCC3)[nH]c12,48.54
14,O=C(CC1CCCO1)NCc1ccccc1Cn1cncn1 (stereo not drawn),8.37
15,O=C(NCCNCc1cccc2c1OCCCO2)C1CCCC1,77.72
16,c1cnc(N2CCC(c3nccn3CC3CC3)CC2)nc1,18.81
17,O=C(c1csnn1)N1CCc2[nH]nc(COc3cccc(Cl)c3)c2C1,47.89
18,CC(C)N(C)C(=O)CSCc1ccc(S(=O)(=O)N(C)C)o1,30.34
19,COc1cccc(-n2c(C)cc(C(=O)NCCCC(N)=O)c2C)c1,30.29
20,CCNC(=O)CCC(=O)NC1(c2cccc(C(F)(F)F)c2)CCC1,18.85
21,CC(C)N1CCN(C(=O)c2ccccc2NCc2cccnc2)CC1,8.73
22,CCOCC1CN(c2ccncn2)Cc2cnn(CC)c21 (stereo not drawn),32.69
23,CCn1c(CN2CCN(CC(N)=O)CC2)nc2c(F)cccc21,27.55
24,Cc1cncc(NCc2ccccc2N2CCOCC2)c1,11.88
25,CC(C)(C)c1coc([C@@H]2COCCN2Cc2c[nH]c3ccccc23)n1,27.44
